# Hit rate of the full screen: of about 330,000 compounds, about 5,800 (1.8%) were called active. This is one part of a sample in which actives are shown more often than they occur. Unmarked numbers belong to inactive results.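 Rule for the calls: active = inhibition above about 50% at the single tested dose (limit read from the data); inactive = the rest.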
# Target: Sentrin-specific protease 6 (Homo sapiens) (UniProt Q9GZR1)
# Assay: SENP6 protease inhibitors, primary screen, biochemical, luminescence, uHTS (AID 2599);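 note: plate controls were DMSO wells with enzyme for no effect and DMSO wells lacking enzyme for full effect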
# Conditions: Recombinant SENP6 catalytic domain, aminoluciferin luminescence; at 10 µM; active compounds read high
# Sequence of Sentrin-specific protease 6 (Homo sapiens) (Q9GZR1 628-1112 limits assumed): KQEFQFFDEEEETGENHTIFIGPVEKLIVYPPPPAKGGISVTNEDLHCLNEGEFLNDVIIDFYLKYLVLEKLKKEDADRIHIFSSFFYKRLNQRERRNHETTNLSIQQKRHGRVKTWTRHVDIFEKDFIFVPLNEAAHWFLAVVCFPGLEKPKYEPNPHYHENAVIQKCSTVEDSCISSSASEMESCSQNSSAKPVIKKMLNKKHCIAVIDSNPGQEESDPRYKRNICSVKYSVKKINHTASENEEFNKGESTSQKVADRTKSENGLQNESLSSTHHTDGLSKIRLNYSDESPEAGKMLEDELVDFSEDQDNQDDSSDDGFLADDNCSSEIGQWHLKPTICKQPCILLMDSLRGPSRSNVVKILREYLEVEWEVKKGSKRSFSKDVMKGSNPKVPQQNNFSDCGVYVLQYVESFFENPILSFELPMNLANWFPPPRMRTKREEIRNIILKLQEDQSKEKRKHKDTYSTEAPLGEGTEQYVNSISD
row,Compound,inhibition
1,Cc1cnc(NC(=O)c2ccccn2)s1,88.5% (active)
2,Cc1ccc(NS(=O)(=O)c2c(C)[nH]c(C)c2C(=O)N2CCCCC2)c(C)c1,-8.53%
3,O=C(NCc1ccco1)C(c1ccncc1)N(C(=O)Cn1nnc2ccccc21)c1ccccc1 (stereo not drawn),-7.82%
4,CC(=O)Nc1cccc(-c2csc(Nc3cccc(C)n3)n2)c1,91.9% (active)
5,CCCCCCSc1ccc(-c2nc3ccc(Cl)cn3c2NCc2ccccc2)cc1,-0.449%
6,CCOC(=O)N1CCN(c2cc(C)c([N+](=O)[O-])cc2F)CC1,-3.66%
7,COc1cccc(-n2c(=S)[nH]c3c(oc4ccccc43)c2=O)c1,-5.17%
8,COc1ccc(C2CC(c3cccs3)=NN2c2ccccc2)cc1 (stereo not drawn),-18.7%
9,Cn1c(=O)c(=O)n(C)c2cc(S(=O)(=O)NCCN3CCN(c4ccccc4F)CC3)ccc21,-19.5%
10,CC(OC(=O)Cc1ccc(F)cc1)C(=O)N1CCc2ccccc21 (stereo not drawn),8.22%
11,Cc1nc(N)c(Br)c(C)c1Br,0%
12,CSCCC(Nc1ccc(S(=O)(=O)N2CCOCC2)cc1[N+](=O)[O-])C(=O)OCC(=O)N(C(C)C)C(C)C (stereo not drawn),-3.58%
13,C/C(=C\C(=O)c1ccccc1)Nc1cccc(O)c1,57.9% (active)
14,Cc1cccc(NC(=O)c2cc(N3C(=O)CCC3=O)ccc2Cl)n1,-4.72%
15,Nc1[nH][nH]c(=O)c1N=Nc1ccc2c(c1)OCO2,51.5% (active)
16,Oc1ccc(N=Nc2nccs2)c(O)c1,87.3% (active)
17,O=C(NCCc1ccc(Cl)cc1)C1CCCN1C(=O)NCc1ccccc1 (stereo not drawn),19.7%
18,COc1ccc(C2=Nc3cc(C)ccc3OC2)cc1,81.7% (active)
19,CSCCC(NC(=O)COc1ccccc1)C(=O)Nc1ccc(C)cc1 (stereo not drawn),-14.9%
20,COc1ccccc1NC(=O)CSc1nnc(-c2ccoc2C)n1CCc1ccccc1,-3.86%
21,Oc1cc2c(cc1O)CN(C(=S)NCCc1ccc(Cl)cc1)CCC2,1.23%

row,Compound,inhibition
1,O=C(NCc1cccnc1)c1cccc(-c2cc3ccccc3oc2=O)c1,-7.83%
2,CCN(CC)S(=O)(=O)c1ccc(N2CCOCC2)c(NC(=O)C2CSC3(C)CCC(=O)N23)c1 (stereo not drawn),4.82%
3,CCOC(=O)c1cccnc1NC(=O)c1ccncc1,-2.78%
4,Cc1ccc(/C(N)=N/OC(=O)COc2ccc(Cl)c(C)c2)cc1,-9.12%
5,CCc1ccc(C(=O)COC(=O)c2ccco2)cc1,66.8% (active)
6,Cc1nc(-c2ccc([N+](=O)[O-])cc2)c(-c2ccccc2)o1,-20.8%
7,Cc1cccc(NC(=O)CSCC(=O)Nc2nnc(C3CC3)s2)c1,-3.73%
8,O=C(OCc1ccc(-c2ccccc2)cc1)c1cccc(O)c1,2.41%
9,CCOC(=O)c1sc(NC(=O)c2sc(C)nc2C)nc1C,15.3%
10,COc1cc2ccccc2cc1C(=O)Nc1nc(C)c(C(C)=O)s1,16.4%
11,C[C@@H]1CN([C@@H](C)CO)C(=O)c2cc(NC(=O)C3CC3)ccc2O[C@H]1CN(C)C,1.75%
12,CCOc1ccc(C(=O)Nc2cccc(-c3ccc4nncn4n3)c2)cc1,5.7%
13,O=C(c1ccc(S(=O)(=O)c2ccccc2)cc1)N1CCCCCC1,-8.79%
14,COc1cc(C(=O)NCc2ccc3c(c2)cc(C)n3C)cc(OC)c1OC,1.27%
15,O=C(Nc1ccccc1C(=O)O)c1cc(S(=O)(=O)N2CCCCC2)cs1,15.3%
16,CCOc1ccc(OCC)c(NC(=O)CCS(=O)(=O)c2ccc(C)cc2)c1,-6.59%
17,N=c1c2c3c(sc2nc2n1CCCCC2)CCCC3,64.2% (active)
18,CCOc1ccc(N/C=C/C(=O)c2ccccc2)cc1,94.4% (active)
19,CC(=O)Oc1ccc(-c2nc3c(C)cccc3c(=O)o2)cc1,13.4%
20,OC(CN=c1sc2ccccc2n1CC(O)COc1ccccc1)COc1ccccc1 (stereo not drawn),-0.866%
21,O=C1C2C3C=CC(C3)C2C(=O)N1c1ccc(-c2nc3ccccc3c(=O)o2)cc1 (stereo not drawn),-7.9%

row,Compound,inhibition
1,O=C(CCNC(=O)c1ccccc1Cl)NCc1ccco1,-14.5%
2,O=C1c2ccccc2C(=O)N1Cc1cc(-c2ccccc2Cl)no1,-13.7%
3,CCOc1ccc(-n2c(SCC(N)=O)nnc2-c2ccco2)cc1,-12.9%
4,COc1ccc(-c2csc(Nc3ccccn3)n2)cc1,81.9% (active)
5,O=C(Nc1ccccc1-c1nc2ccccc2[nH]c1=O)c1cccs1,0.16%
6,CCn1c(NC(=O)c2nn(C)cc2Br)nc2ccccc21,-7.2%
7,O=C(/C=C/c1ccc2c(c1)OCO2)NCc1cn2cc(Cl)ccc2n1,-4.65%
8,CCCN(CC(=O)Nc1ccccc1OC)C(=O)CCC(=O)c1ccc(F)cc1,-2.28%
9,Cc1ccc(SC(CC(=O)c2ccc(C(C)(C)C)cc2)C(=O)O)cc1 (stereo not drawn),-11.7%
10,Cc1ccc2cc(/C=N/Nc3ccc(C(=O)O)cc3)c(Cl)nc2c1,-25%
11,Cc1ccsc1C(=O)N/N=C/c1ccc([N+](=O)[O-])cc1,82.9% (active)
12,O=c1ccc(S(=O)(=O)N2CCCC2)cn1Cc1nc(-c2ccccc2)no1,-10.4%
13,Cc1ccc(NC(=O)CN2CCc3ccccc3C2)cc1,-1.22%
14,O=C(CC(O)(C(F)(F)F)C(F)(F)F)Nc1ccc(Cl)c(Cl)c1,1.52%
15,COc1ccc(/C=C2\SC(=O)N(CCC(=O)NCCCn3ccnc3)C2=O)cc1,15.6%
16,CCOc1ccc(C(c2c(C)[nH][nH]c2=O)c2c(C)[nH][nH]c2=O)cc1OCC,16.7%
17,Cc1cccc(NC(=O)/C=C/c2ccc3c(c2)OCO3)n1,82.7% (active)
18,O=C(Nc1ccc(NC(=O)c2cccs2)cn1)c1ccco1,22%
19,CC1=CC(=C(C#N)c2nc3ccccc3s2)C=C(C)N1c1ccc(F)cc1F,63.9% (active)
20,CCOC(=O)c1ccc(CS(=O)c2ccc(Cl)cc2)o1 (stereo not drawn),-6.19%
21,O=C(C(=O)N1CCc2ccccc2C1)c1c[nH]c2ccccc12,-7.83%

# Source: PubChem BioAssay AID2599 (Sanford-Burnham Center for Chemical Genomics, 2010)
